In the library only some 19% were active in any assay of this set; here they are far more common.
IL1B secr inh – inhibitors of inflammasome signaling (IL-1 beta secretion); THP-1 LPS/ATP IL-1B secretion, AlphaLISA, 16 h; stronger effect = lower value; activity change, % at 57.5 µM; actives 4.7% (n = 360,000); in the data active = activity change below about -50%; inconclusive = mostly about -30% to -49%
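THP-1 cells pretreated 1 hr with compounds (up to 57.5 uM final), then stimulated with LPS (250 ng/mL final) plus ATP (1.25 mM final); secreted IL-1B measured by AlphaLISA after 16 hr, decreased signal indicating inhibition.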
TDP1 cell noCPT – qHTS for Inhibitors of human tyrosyl-DNA phosphodiesterase 1 (TDP1): qHTS in cells in absence of CPT. actives 15% (n = 420,000). DT40 Tdp1-/- hTDP1 cells, no CPT, ATP luminescence, 48 h. Potency, µM (titrated, usually from 46.2 µM), usual class: inhibitors. AID 686978, 2013; also: nearly all actives have a fitted effect of over 55% in size
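Growth kinetics read by CellTiter-Glo luminescence after ≥48 hr at 37 °C. Cells: DT40 Tdp1-/- stably carrying human TDP1, 400 per well, compound exposure in the absence of CPT (DMSO vehicle).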
HT1080NT lethal – kills 2HG-producing HT-1080-NT fibrosarcoma cells; HT-1080-NT fibrosarcoma viability, CellTiter-Glo ATP luminescence, 48 h; Potency, µM (titrated, usually from 46.1 µM), usual class: cytotoxic; actives 1.6% (n = 360,000); AID 686970;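 also: NT is the 2HG producing partner of a matched IDH1 knockdown line; nearly all actives have a fitted effect of over 55% in size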
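Viability by CellTiter-Glo luminescence after 48 h compound exposure at 37C of HT-1080-NT cells (750/well, RPMI, 5% FBS). % activity scaled between DMSO wells and medium-only wells, then curve-fitted and categorized by curve class.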
HT1080 IDH1KD tx – kills HT-1080 cells with IDH1 knockdown. HT-1080 IDH1 knockdown viability, ATP luminescence, 48 h. Potency, µM (titrated, usually from 46.1 µM), most hits filed as cytotoxic. actives 2% (n = 360,000)
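Viability of IDH1-knockdown HT-1080 fibrosarcoma cells was assessed by CellTiter-Glo after 48 h at 37 °C with titrated compound; concentration-effect curves were classified by fit quality and response size.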
TDP1 cell CPT – growth inhibition of DT40 Tdp1-/-;hTDP1 cells with camptothecin (screen for TDP1 inhibitors); AID 686979; Potency, µM (doses to about 46.2 µM), hits mostly inhibitors; actives 12% (n = 420,000); chicken DT40 Tdp1-/-;hTDP1 cells + 20 nM CPT, ATP luminescence, 48 h; also: nearly all actives have a fitted effect of over 55% in size
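Cell growth measured by CellTiter-Glo luminescence after a minimum 48 h, 37 C compound exposure with 20 nM CPT in Tdp1-knockout DT40 cells stably expressing hTDP1, seeded 400/well; qHTS titration format.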
Of the large screens only hits and unclear results are named; the others gave an inactive call. Unless noted, calls follow the shape of the dose curve; as a rule, active = well fitted curve in the direction sought with a large enough effect; inconclusive = small, poorly fitted or top-dose-only effect, or another doubt; inactive = no such curve, though single readings can be large; an effect the other way counts as inactive or inconclusive.

CCc1ccc(S(=O)(=O)NCc2cn3cccc(C)c3n2)s1	TDP1 cell noCPT 16.4µM, TDP1 cell CPT 18.4µM
CC1CCCCN1C(=O)CSc1nc2ccccc2nc1Cc1ccc(Cl)cc1 (configuration not stated)	TDP1 cell noCPT inconclusive, TDP1 cell CPT 18.4µM (no result: IL1B secr inh, HT1080NT lethal, HT1080 IDH1KD tx)
CN(C)C=Nc1ncc2c([nH]c3ccccc32)c1C#N	TDP1 cell noCPT inconclusive, TDP1 cell CPT inconclusive
Cc1ccc(NC(=O)COC(=O)/C=C/c2ccccc2)cc1S(=O)(=O)N1CCOCC1	none
Cc1ccc(NC(=S)NNc2ccc([N+](=O)[O-])cc2S(=O)(=O)Nc2ccccc2C(=O)O)cc1C	TDP1 cell noCPT inconclusive, TDP1 cell CPT inconclusive
CC(=O)N1CCN(C(=O)CNC(=O)c2ccc(C)s2)CC1	none
CCCc1cc(=O)[nH]c(Nc2cc(Cl)cc(Cl)c2)n1	TDP1 cell noCPT 16µM, TDP1 cell CPT 15µM (no result: IL1B secr inh, HT1080NT lethal, HT1080 IDH1KD tx)
O=C(COC(=O)c1cccc(Br)c1)NCC1CCCO1 (configuration not stated)	none
CC(C)(C)NC(=O)c1cccc(NC(=O)c2ccco2)c1	none
COC(=O)[C@@]12C[C@@H](CC(=O)NCCCCc3ccccc3)C(=O)N(Cc3cccc4ccccc34)C1=CCC(C)(C)C2	IL1B secr inh inconclusive, TDP1 cell noCPT 21µM, HT1080NT lethal inconclusive, TDP1 cell CPT inconclusive
Cc1cccc(/C=C2/SC(=O)N(Cc3ccccc3Cl)C2=O)n1	TDP1 cell noCPT inconclusive, TDP1 cell CPT inconclusive
COc1ccccc1N1CCN(Cc2cc(Br)c(O)c3ncccc23)CC1	TDP1 cell noCPT 9.2µM, HT1080NT lethal inconclusive, HT1080 IDH1KD tx inconclusive, TDP1 cell CPT 6.5µM
CCCOc1cccc(C(=O)Nc2ccc(CN3CCOCC3)cc2)c1	IL1B secr inh -53.5, TDP1 cell noCPT inconclusive
COCCNC(=O)C1CCCN(Cc2ccccc2F)CC1 (configuration not stated)	none
Cn1nnnc1SCCNCc1ccccc1OCc1ccc(Cl)cc1Cl	TDP1 cell noCPT 9.2µM, TDP1 cell CPT 18µM (no result: IL1B secr inh, HT1080NT lethal, HT1080 IDH1KD tx)
CCn1c(SC(C)C(=O)OC)nnc1-c1c[nH]c2ccccc12 (configuration not stated)	IL1B secr inh inconclusive, TDP1 cell noCPT 23µM, TDP1 cell CPT inconclusive
COc1ccc(N2CCN(C(=O)c3cnc(N4CCOCC4)c4ccccc34)CC2)cc1	TDP1 cell noCPT 23µM, TDP1 cell CPT inconclusive (no result: IL1B secr inh, HT1080NT lethal, HT1080 IDH1KD tx)
CC(/C=N\NC(=O)Cn1c(C)nc2ccccc21)=C\c1ccccc1	TDP1 cell noCPT 8.2µM, HT1080NT lethal 8.2µM, HT1080 IDH1KD tx 21µM, TDP1 cell CPT 8.2µM
C=CCn1c(SCC(=O)NCc2ccco2)nc2ccccc2c1=O	none
C[C@H](CO)N1C[C@H](C)[C@@H](CN(C)S(=O)(=O)c2ccc(Oc3ccccc3)nc2)OCc2cn(nn2)CCCC1=O	none
CC1(OC(=O)C2CCCC2)C(=O)C=C2C=C(c3ccsc3)N(CCc3c[nH]c4ccccc34)C=C2C1=O (configuration not stated)	TDP1 cell noCPT inconclusive, TDP1 cell CPT 21µM
CC(C)(C)N1CC(c2nc3ccccc3n2Cc2ccc(Cl)cc2)CC1=O (configuration not stated)	TDP1 cell noCPT inconclusive
Cc1cccc(C)c1NC(=O)C(C)c1ccc(-c2ccccc2)c(F)c1 (configuration not stated)	TDP1 cell noCPT 16µM, TDP1 cell CPT 23µM
CC1CCCCC12NC(=O)N(CC(=O)NNC(=O)c1ccc(Br)cc1)C2=O (configuration not stated)	none
COC1(OC)C(/C=C/c2ccc(C)cc2)C(C#N)(C#N)C1(OC)OC (configuration not stated)	IL1B secr inh -120, TDP1 cell noCPT inconclusive, HT1080NT lethal inconclusive, HT1080 IDH1KD tx inconclusive, TDP1 cell CPT inconclusive
CCNc1ncc2nc(-c3ccc(OC)cc3)c(=O)n(Cc3cccs3)c2n1	TDP1 cell CPT inconclusive (no result: IL1B secr inh, HT1080NT lethal, HT1080 IDH1KD tx)
O=C(NCCN1CCN(c2ccccc2)CC1)Nc1ccc(Cl)cc1	IL1B secr inh inconclusive, HT1080NT lethal inconclusive
CC[C@]1(c2cccc(C)c2)C(=O)N(C(=O)OC)N1C(=O)OC	IL1B secr inh -105, TDP1 cell noCPT 13µM, TDP1 cell CPT 5.2µM
COC(=O)C[C@H]1C[C@H]2c3cc(NS(=O)(=O)c4ccc(OC)cc4)ccc3O[C@H]2[C@H](CO)O1	TDP1 cell noCPT inconclusive, TDP1 cell CPT inconclusive
O=C(N/N=C/c1sc(=O)n(Cc2ccc(Br)cc2)c1Cl)c1ccco1	IL1B secr inh -78, TDP1 cell noCPT inconclusive, TDP1 cell CPT inconclusive
CC1(C)Oc2c(ccc(O)c2CN2CCOCC2)C2=C1CCCC2	TDP1 cell noCPT inconclusive, TDP1 cell CPT inconclusive
Cc1ccc(N2C(=O)CC(N3CCN(c4ccc(F)cc4)CC3)C2=O)c(C)c1 (configuration not stated)	none
NC(N)=NN=C1c2ccccc2-c2ccccc21	IL1B secr inh -64, TDP1 cell noCPT inconclusive

Bioassay records deposited in PubChem BioAssay by National Center for Advancing Translational Sciences (NCATS).
